Screening results: PubChem BioAssay, National Center for Advancing Translational Sciences (NCATS)
Most compounds without a hit are left out; they make up all but 9.2% or so of the library.
FLuc counter – counter-screen for miR-21 project: firefly luciferase inhibitors or activators. purified FLuc, Km substrates, luminescence inhibition. Potency, µM (titrated, usually from 57.5 µM), without a hit: at the top dose activity change, negative = inhibition, most hits filed as inhibitors. 360,000 tested, 6.9% active. AID 588342;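 also: plate controls were vehicle for no effect and reference inhibitor for full effect; nearly all actives have a fitted effect of over 55% in size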
Target sequence (P08659 whole entry, looked up): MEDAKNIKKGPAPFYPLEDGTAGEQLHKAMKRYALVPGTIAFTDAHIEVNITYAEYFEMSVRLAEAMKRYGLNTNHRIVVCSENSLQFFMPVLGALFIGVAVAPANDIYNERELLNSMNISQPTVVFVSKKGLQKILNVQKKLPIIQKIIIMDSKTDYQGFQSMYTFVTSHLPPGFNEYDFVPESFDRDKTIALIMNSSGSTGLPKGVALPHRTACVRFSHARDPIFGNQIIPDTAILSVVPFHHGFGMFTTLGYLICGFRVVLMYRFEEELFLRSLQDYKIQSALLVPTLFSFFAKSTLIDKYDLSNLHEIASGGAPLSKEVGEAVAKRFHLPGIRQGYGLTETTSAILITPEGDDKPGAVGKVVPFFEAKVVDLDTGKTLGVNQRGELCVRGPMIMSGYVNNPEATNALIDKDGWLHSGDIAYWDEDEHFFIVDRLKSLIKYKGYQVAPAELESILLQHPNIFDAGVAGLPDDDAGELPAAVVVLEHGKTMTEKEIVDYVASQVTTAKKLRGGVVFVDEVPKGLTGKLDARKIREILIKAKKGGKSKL
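Biochemical qHTS of compounds, final roughly 60 µM downward over six points, against 10 nM purified firefly luciferase using Km concentrations of substrates (10 uM D-luciferin, 10 uM ATP) in Tris acetate pH 7.5 buffer; luminescence output.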
ELG1 genotoxic – inducers of genotoxicity in HEK293T ELG1-luciferase cells. AID 504466. Potency, µM (series often up to 46 µM), inactives show at the top dose activity change, positive = activation, usual class: activators. HEK293T ELG1-luciferase reporter, luminescence, 16 h. 330,000 tested, 1.3% active; also: % of control where 0% means no effect; nearly all actives have a fitted effect of over 60% in size
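HEK293T cells expressing luciferase-tagged ELG1 were exposed to compound or DMSO vehicle for 16 hr at 37 °C and 5% CO2. Luciferase activity was then measured with ONE-Glo after 30 min at room temperature.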
SMN2 splice enh – SMN2 splice variant enhancement; Potency, µM (titrated, usually from 46.1 µM), without a hit: at the top dose activity change, positive = activation, hits mostly activators; 210,000 tested, 2.8% active; HEK293 SMN2-luciferase splicing reporter, luminescence, 30-36 h; AID 1458; also: % of control where 0% means no effect; nearly all actives have a fitted effect of over 55% in size
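HEK293 cells carry an SMN2 minigene-luciferase reporter in which exon 7 inclusion puts luciferase in frame. Cells were seeded at 2000 cells/well, attached for 10-12 hours, then exposed to compounds for 30-36 hours at 37C before ONE-Glo luminescence.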
Rab9 promoter act – Rab9 promoter activation; AID 485297; Huh7 Rab9 promoter-luciferase reporter, luminescence, 24 h; 320,000 tested, 2.8% active; Potency, µM (doses to about 9.22 µM), inactives show top-dose activation, negative = inhibition, hits mostly activators; also: % of control where 0% means no effect; nearly all actives have a fitted effect of over 60% in size
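Huh7 cells stably carrying a Rab9 promoter-luciferase reporter, 1500 cells per well in OP-MEM I with 10% FBS, treated with compound 24 hours at 37C. Luciferase activity read by luminescence after 10 minutes with Amplite reagent.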
ELG1 DNA repair – inhibitors of ELG1-dependent DNA repair in HEK293T cells | HEK293T ELG1-luciferase reporter, luminescence, 16 h; DNA damage induced by 5-fluorouridine | Potency, µM (series often up to 46.1 µM), for inactives: at the highest dose activity change, negative = inhibition, hits mostly inhibitors | 330,000 tested, 2.3% active | AID 504467; also: % is scaled to controls: 0 for no effect and ±100 for the full control effect; nearly all actives have a fitted effect of over 55% in size
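Overnight (16 hr) co-exposure of 2,000 cells/well to 5-fluorouridine and compound at 37 °C preceded detection. Luciferase was quantified via ONE-Glo luminescence; loss of signal denotes inhibition.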
NPC1 prom act – activators of NPC1 promoter. Huh7 NPC1 promoter luciferase reporter, 24 h. Potency, µM (highest dose often 9.22 µM), inactives show at the top dose activation, hits mostly activators. 320,000 tested, 2.4% active; also: % of control where 0% means no effect; nearly all actives have a fitted effect of over 60% in size
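Compounds in DMSO were transferred onto Huh7 NPC1-luciferase reporter cells pre-incubated 2 h; after 24 h at 37 °C, Amplite reagent was dispensed and luminescence recorded 10 min later.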
Starred values were filed as active, the others as inactive; ? = inconclusive; . = no result given; [ ] = remark or other dose. Calls follow the shape of the dose curve; as a rule, active = well fitted curve in the direction sought with a large enough effect; inconclusive = small, poorly fitted or top-dose-only effect, or another doubt; inactive = no such curve, though single readings can be large; an effect the other way counts as inactive or inconclusive. Potency is read from the fitted curve at half-maximal effect.

SMILES | FLuc counter | ELG1 genotoxic | SMN2 splice enh | Rab9 promoter act | ELG1 DNA repair | NPC1 prom act
CCC(=Nc1ccc(OC)cc1OC)c1c(O)n(C)c(=O)n(C)c1=O | -4% | -5% | -59% | -11% | ? | 6%
COc1ccc(CCNC(=O)c2ccc3c(c2)N=C(C)c2cc(C)ccc2S3)cc1OC | -10% | . | -31% | . | . | .
Cc1ccc(Cn2cccc(C(=O)Nc3ccc(C)c(Cl)c3)c2=O)cc1 | -1% | . | . | . | . | .
CNC(=O)Oc1cccc(-c2cn3cc(OC(=O)NC)ccc3n2)c1 | 3.8µM* | 21µM* | 13µM* | ? | ? | 3.5µM*
COc1cc(/C=C/C(=O)c2c(O)n(CCc3ccccc3)c(=O)[nH]c2=O)ccc1O | 6.7µM* | -3% | -63% | -8% | ? | -1%
CC[C@@H]1CN2CCc3cc(OC)c(OC)cc3[C@H]2C[C@@H]1C[C@@H]1NCCc2cc(O)c(OC)cc21 | . | . | -71%[20.6 µM] | . | . | .
CCNC(=O)O/N=C(\C)c1sc(-c2ccc(Cl)cc2)nc1C | 2.7µM* | ? | 29% | 3.5µM* | ? | 1.4µM*
C(=NCCN1CCOCC1)=NC1CCCCC1 | . | . | 7%[9.22 µM] | . | . | .
COc1ccccc1/C=C1\C(=O)NC(=S)N(c2ccccc2)C1=O | -8% | 0% | . | 0% | -2% | -1%
CC(=O)C(Sc1ncnc2c1nnn2-c1ccc(F)cc1)C(=O)N(C)C (stereo unspecified) | ? | 6% | ? | 28% | ? | -3%
Cc1ccc(OCC(=O)N2CCN(Cc3ccc([N+](=O)[O-])cc3)CC2)cc1 | -3% | -3% | . | -14% | 21µM* | -5%
NS(=O)(=O)c1ccc(N=Nc2c(O)[nH]c(=S)[nH]c2=O)cc1 | ? | -3% | . | 9% | -43% | -1%
COC(=O)[C@@H]1[C@@H](C(=O)OC)C2(c3ccccc3-c3ccccc32)N(c2ccc(Cl)cc2)N1C#N | 0% | -24% | -113% | -38% | ? | -29%
COC(=O)c1nc(-c2ccc3c(n2)C(=O)C(N)=C(OC)C3=O)c(N)c(-c2ccc(OC)c(OC)c2O)c1C | 0% | -13% | . | -35% | 2.1µM* | -33%
O=C(CSc1ncnc2c1nnn2-c1ccc(F)cc1)NCC1CCCO1 (stereo unspecified) | 13µM* | 1% | -21% | 4% | ? | -3%
CC(C)c1ccc(-n2c(O)c(/C=N/NC(=O)c3ccccc3O)c(=O)[nH]c2=S)cc1 | 27µM* | 0% | . | 2% | 0% | 5%
ClCBr | . | . | 0% | . | . | .
CC(c1nccs1)N(C)C(=O)c1cn(Cc2cccc3ccccc23)nn1 (stereo unspecified) | ? | 14% | . | ? | ? | ?
C=CC[C@H](CC(=O)N(CCO)Cc1ccccc1)C(=O)NC[C@H](OC(=O)[C@@H](CC=C)CC(=O)OC(C)(C)C)c1ccccc1 | . | -8% | . | . | 21µM* | .
Cc1cccc(OCCn2c(=O)oc3ccc(C)cc32)c1 | 19µM* | ? | . | ? | ? | 18%
Cc1cc(C)n(-c2ccc(NN=C(C#N)C#N)cc2)n1 | 15µM* | -5% | . | -1% | 0% | -1%
CN1C(=O)c2ccccc2Sc2ccc(C(=O)N3CCC4(CC3)OCCO4)cc21 | 1% | 6% | -19% | -1% | 9% | 0%
c1ccc(CN2CCc3nc4ccccc4cc3C2)cc1 | 12µM* | ? | . | ? | ? | ?
Cc1ccc(S(=O)(=O)N2CCCC2c2cccnc2)cc1 (stereo unspecified) | -1% | -1% | . | 2% | 0% | -4%
NCCc1ccc(S(=O)(=O)O)cc1[N+](=O)[O-] | . | . | -4%[9.22 µM] | . | . | .
SMILES | FLuc counter | ELG1 genotoxic | SMN2 splice enh | Rab9 promoter act | ELG1 DNA repair | NPC1 prom act
CN1C(=O)C(=Cc2ccc(-c3cccc(Cl)c3)o2)C(=O)N(C)C1=O | ? | 7% | 13% | -5% | ? | 1%
O=C(O)C(Cl)Br (stereo unspecified) | . | . | -2% | . | . | .
CCCc1cc2c(n1CCO)C(C)C1CN(C(=O)c3ccccc3)C(C)(C(=O)OC)C21 (stereo unspecified) | . | . | 7% | . | . | .
COc1ccc2c(c1)CCc1c(C(=O)Nc3c(C)nn(Cc4ccccc4C)c3C)noc1-2 | ? | . | -43% | . | . | .
C[C@H]1C[C@@H](C)C(=O)[C@@H]([C@H](O)CC2CC(=O)NC(=O)C2)C1 | -2% | -16% | -93%[20.6 µM] | -48% | 0.52µM* | -38%
Cc1cc(C(=O)Nc2ccc3c(c2)OCCO3)nn1C(C)(C)C | 7.6µM* | ? | . | 3.5µM* | ? | 4.5µM*
CCOc1ccc(C(=O)Nc2cccc(C(=O)OCc3cc(=O)n4nc(C5CC5)sc4n3)c2)cc1 | 1.9µM* | . | . | . | . | .
Cc1c(C(c2ccc(Br)cc2)c2c(O)c3ccccc3oc2=O)c(=O)n(-c2ccccc2)n1C (stereo unspecified) | 12µM* | 6% | -12% | -7% | -10% | -5%
COCCCn1c(N)c(C(=O)Nc2ccccc2)c2nc3ccccc3nc21 | 2% | 2% | . | 2% | 16µM* | -5%
Cc1ccc(-c2nc3ccc(Cl)cc3n2OC(=O)N(C)C)cc1 | ? | 2.9µM* | -15% | 3.2µM* | ? | 3.2µM*
C[C@H]1O[C@@H](O[C@H]2[C@@H](O)C[C@H](O[C@H]3[C@@H](O)C[C@H](O[C@H]4CC[C@@]5(C)[C@H](CC[C@@H]6[C@@H]5CC[C@]5(C)[C@@H](C7=CC(=O)OC7)CC[C@]65O)C4)O[C@@H]3C)O[C@@H]2C)C[C@H](O)[C@@H]1O | 6% | -17% | . | -44% | 0.15µM* | -39%
CCc1nn(CC(=O)N2CCN(Cc3ccc4c(c3)OCO4)CC2)c(=O)c2cc3occc3n12 | 5% | -9% | -57% | -1% | 21µM* | -6%
O=C(Cc1ccccc1)N1CCN(Cc2ccc(F)cc2)CC1 | 1% | -5% | . | 2% | -14% | -2%
Cc1ccc(C)c(NP(=O)(Oc2ccccc2)Oc2ccccc2)c1 | 2% | -15% | . | -1%[1.84 µM] | 8.2µM* | 2%
S=P(C1CCCCC1)(C1CCCCC1)[C@H](c1cccnc1)N1CCCC1 | . | . | -4%[9.22 µM] | . | . | .
O=C(O)CCn1cc(C=C2C(=O)NC(=S)NC2=O)c(-c2ccccc2)n1 | 24µM* | 2% | 11% | 5% | 10% | 3%
